# Source: PubChem BioAssay (EPA / NIEHS)
# The source made the active and inactive calls. The calls were made as follows: active = hit-call score of the fitted dose curve at least 0.9, where 1 is the maximum; inactive = score below 0.9.
# Assays:
# Conditions in all cases: mRNA level, 48 h; actives raise or lower the signal
# [1] = read-out: ABC Transporter (ABCB11), ABCB11 (gene 8647); assay: LTEA_HepaRG_ABCB11: Life Technologies and Expression Analysis (LTEA) Assay for ABC Transporter (ABCB11) using HepaRG (AID 2283463)
# In short: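 Using HepaRG cultures held in 0.5% DMSO, chemicals were tested at half-log dilutions from 100 uM for 48 h. Induction or suppression of ABCB11 mRNA, normalized to ACTB, GAPDH and POLR2A, was fitted bidirectionally against vehicle.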
# [2] = read-out: ABC Transporter (ABCC2), ABCC2 (gene 1244); assay: LTEA_HepaRG_ABCC2: Life Technologies and Expression Analysis (LTEA) Assay for ABC Transporter (ABCC2) using HepaRG (AID 2283464)
# In short: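 HepaRG cells were plated 48 h, switched to serum-free induction medium, then exposed in duplicate for 48 h to 8 concentrations (top 100 uM, half-log steps, 0.5% DMSO). ABCC2 mRNA was measured by qRT-PCR normalized to ACTB/GAPDH/POLR2A; bidirectional fitting versus DMSO.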
# [3] = read-out: Broad substrate specificity ATP-binding cassette transporter ABCG2 (Homo sapiens) (UniProt Q9UNQ0); assay: LTEA_HepaRG_ABCG2: Life Technologies and Expression Analysis (LTEA) Assay for ABC Transporter (ABCG2) using HepaRG (AID 2283465)
# In short: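 Gene expression of ABCG2 in HepaRG liver cells is quantified by qRT-PCR following 48 h exposure across an eight-point series topping at 100 uM. Values come from bidirectional fitting relative to DMSO vehicle.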
# [4] = read-out: ATP-citrate lyase (ACLY), ACLY (gene 47); assay: LTEA_HepaRG_ACLY: Life Technologies and Expression Analysis (LTEA) Assay for ATP-citrate lyase (ACLY) using HepaRG (AID 2283466)
# In short: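 ACLY expression changes in human HepaRG liver cells are quantified by qRT-PCR after 48 h exposure to test chemicals (maximum 100 uM, half-log steps). Values are fitted in both directions relative to 0.5% DMSO vehicle.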
# [5] = read-out: Peroxisomal acyl-coenzyme A oxidase 1 (ACOX1) gene, ACOX1 (gene 51); assay: LTEA_HepaRG_ACOX1: Life Technologies and Expression Analysis (LTEA) Assay for Peroxisomal acyl-coenzyme A oxidase 1 (ACOX1) gene using HepaRG (AID 2283467)
# In short: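 Human HepaRG hepatic cultures, 48 h treatment with test chemicals up to 100 uM. ACOX1 expression read by qRT-PCR relative to 0.5% DMSO vehicle.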
# [6] = read-out: Alkaline Phosphatase, Placental (ALPP) gene, ALPP (gene 250); assay: LTEA_HepaRG_ALPP: Life Technologies and Expression Analysis (LTEA) Assay for Alkaline Phosphatase, Placental (ALPP) gene using HepaRG (AID 2283468)
# In short: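 Differentiated human HepaRG cells were plated and cultured 48 h, then exposed in duplicate for 48 h in serum-free induction medium to eight half-log concentrations from 100 uM in 0.5% DMSO. ALPP mRNA was measured by TaqMan qRT-PCR, normalized to ACTB, GAPDH, POLR2A.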
# [7] = read-out: Bcl-2 (BAD) gene, BAD (gene 572); assay: LTEA_HepaRG_BAD: Life Technologies and Expression Analysis (LTEA) Assay for Bcl-2 (BAD) gene using HepaRG (AID 2283469)
# In short: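 Activity values reflect up- or down-regulation of BAD mRNA in human HepaRG hepatic cells treated 48 h in serum-free medium, with eight-point half-log dosing capped at 100 uM and 0.5% DMSO vehicle.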
# [8] = read-out: Bcl-2 (BAX) gene, BAX (gene 581); assay: LTEA_HepaRG_BAX: Life Technologies and Expression Analysis (LTEA) Assay for Bcl-2 (BAX) gene using HepaRG (AID 2283470)
# In short: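 qRT-PCR read-out of BAX mRNA, normalized to three housekeeping genes, after 48 h chemical exposure of human HepaRG cells in serum-free induction medium; eight-point half-log series, top 100 uM, 0.5% DMSO vehicle; bidirectional fit versus DMSO.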
# [9] = read-out: adenosine kinase (ADK) gene, ADK (gene 132); assay: LTEA_HepaRG_ADK: Life Technologies and Expression Analysis (LTEA) Assay for adenosine kinase (ADK) gene using HepaRG (AID 2283471)
# In short: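 Differentiated HepaRG cells dosed 48 h in serum-free induction medium, 0.5% DMSO vehicle, eight half-log concentrations from 100 uM, in duplicate. ADK mRNA by TaqMan qRT-PCR normalised to ACTB, GAPDH, POLR2A; bidirectional fit versus DMSO.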
# [10] = read-out: Alpha-fetoprotein (AFP) gene, AFP (gene 174); assay: LTEA_HepaRG_AFP: Life Technologies and Expression Analysis (LTEA) Assay for Alpha-fetoprotein (AFP) gene using HepaRG (AID 2283472)
# In short: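 qRT-PCR (Fluidigm TaqMan) readout of AFP transcript, normalized to three housekeeping genes, fitted bidirectionally against 0.5% DMSO baseline. HepaRG cells received chemicals for 48 h in serum-free induction medium, top concentration 100 uM, half-log steps.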
# BCL2L11 (gene 10018) = assay: LTEA_HepaRG_BCL2L11: Life Technologies and Expression Analysis (LTEA) Assay for Bcl-2 (BCL2L11) gene using HepaRG (AID 2283473)
# In short: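 Differentiated human HepaRG cells in serum-free induction medium were exposed in duplicate for 48 h to eight concentrations (top 100 uM, half-log steps, 0.5% DMSO). BCL2L11 mRNA was quantified by TaqMan qRT-PCR, normalized to ACTB/GAPDH/POLR2A, bidirectional fit versus DMSO.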
# [11] = read-out: Apolipoprotein A-V (APOA5) gene, APOA5 (gene 116519); assay: LTEA_HepaRG_APOA5: Life Technologies and Expression Analysis (LTEA) Assay for Apolipoprotein A-V (APOA5) gene using HepaRG (AID 2283474)
# In short: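 Differentiated human HepaRG cells were exposed in duplicate for 48 h to eight half-log concentrations from 100 uM in 0.5% DMSO. APOA5 mRNA was quantified by TaqMan qRT-PCR, normalized to ACTB, GAPDH and POLR2A, and fitted bidirectionally against DMSO.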
# [12] = read-out: Apoptosis regulator Bcl-2 (Homo sapiens) (UniProt P10415); assay: LTEA_HepaRG_BCL2: Life Technologies and Expression Analysis (LTEA) Assay for Bcl-2 gene using HepaRG (AID 2283475)
# In short: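 qRT-PCR read-out (Fluidigm TaqMan) of BCL2 transcript, normalised to three housekeeping genes, after 48 h chemical exposure of HepaRG cells; 8-point half-log series, top 100 uM, 0.5% DMSO vehicle. Gain or loss of signal fitted relative to DMSO baseline.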
# [13] = read-out: Bcl-2 (BID) gene, BID (gene 637); assay: LTEA_HepaRG_BID: Life Technologies and Expression Analysis (LTEA) Assay for Bcl-2 (BID) gene using HepaRG (AID 2283476)
# In short: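 HepaRG, 48 h exposure, 8-pt half-log series, top 100 uM, 0.5% DMSO vehicle, duplicates. Readout: BID mRNA by TaqMan qRT-PCR; housekeeping-normalized; bidirectional curve fit vs DMSO baseline.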
# Caspase-3 (Homo sapiens) = Caspase-3 (Homo sapiens) (UniProt P42574); assay: LTEA_HepaRG_CASP3: Life Technologies and Expression Analysis (LTEA) Assay for cysteine-aspartic acid protease (CASP3) using HepaRG (AID 2283477)
# In short: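 Differentiated human HepaRG cells in serum-free induction medium were exposed 48 h to 8-point half-log concentrations from 100 uM (0.5% DMSO vehicle). CASP3 mRNA was measured by qRT-PCR, normalised to ACTB, GAPDH and POLR2A, with bidirectional fitting against DMSO.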
# [14] = read-out: Cytochrome P450 (CYP24A1), CYP24A1 (gene 1591); assay: LTEA_HepaRG_CYP24A1: Life Technologies and Expression Analysis (LTEA) Assay for Cytochrome P450 (CYP24A1) using HepaRG (AID 2283478)
# In short: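 Differentiated HepaRG cells, pre-cultured 48 h, were exposed in duplicate for 48 h in serum-free induction medium to 8 half-log concentrations (top 100 uM, 0.5% DMSO). CYP24A1 mRNA was quantified by TaqMan qRT-PCR, normalized to ACTB/GAPDH/POLR2A, fitted bidirectionally versus DMSO.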
# [15] = read-out: Cytochrome P450 (CYP1A2), CYP1A2 (gene 1544); assay: LTEA_HepaRG_CYP1A2: Life Technologies and Expression Analysis (LTEA) Assay for Cytochrome P450 (CYP1A2) using HepaRG (AID 2283479)
# In short: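 Differentiated human HepaRG cells in serum-free induction medium were exposed in duplicate for 48 h to 8-point half-log concentrations up to 100 uM in 0.5% DMSO. CYP1A2 mRNA measured by qRT-PCR, normalized to ACTB, GAPDH, POLR2A; bidirectional fit vs DMSO.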
# [16] = read-out: cysteine-aspartic acid protease (CASP8), CASP8 (gene 841); assay: LTEA_HepaRG_CASP8: Life Technologies and Expression Analysis (LTEA) Assay for cysteine-aspartic acid protease (CASP8) using HepaRG (AID 2283480)
# In short: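 Concentration-response in duplicate up to 100 uM (half-log steps, 0.5% DMSO) on differentiated HepaRG cultures for 48 h. Expression change of CASP8 mRNA is determined by TaqMan qRT-PCR with housekeeping-gene normalization.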
# [17] = read-out: Cytochrome P450 (CYP2B6), CYP2B6 (gene 1555); assay: LTEA_HepaRG_CYP2B6: Life Technologies and Expression Analysis (LTEA) Assay for Cytochrome P450 (CYP2B6) using HepaRG (AID 2283481)
# In short: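 Differentiated HepaRG cells, serum-free induction medium, exposed 48 h in duplicate to 8-point half-log concentrations from 100 uM in 0.5% DMSO. CYP2B6 mRNA by qRT-PCR, normalized to ACTB, GAPDH, POLR2A; bidirectional fit versus DMSO.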
# [18] = read-out: Cytochrome P450 2C19 (Homo sapiens) (UniProt P33261); assay: LTEA_HepaRG_CYP2C19: Life Technologies and Expression Analysis (LTEA) Assay for CYP2C19 using HepaRG (AID 2283482)
# In short: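 Differentiated human HepaRG cells were exposed for 48 h in serum-free induction medium to 8 concentrations (top 100 uM, half-log steps, 0.5% DMSO). CYP2C19 mRNA was measured by qRT-PCR, normalized to ACTB/GAPDH/POLR2A, and fitted bidirectionally against DMSO.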
# Chain of Broad substrate specificity ATP-binding cassette transporter ABCG2 (Homo sapiens) (Q9UNQ0 whole entry, looked up): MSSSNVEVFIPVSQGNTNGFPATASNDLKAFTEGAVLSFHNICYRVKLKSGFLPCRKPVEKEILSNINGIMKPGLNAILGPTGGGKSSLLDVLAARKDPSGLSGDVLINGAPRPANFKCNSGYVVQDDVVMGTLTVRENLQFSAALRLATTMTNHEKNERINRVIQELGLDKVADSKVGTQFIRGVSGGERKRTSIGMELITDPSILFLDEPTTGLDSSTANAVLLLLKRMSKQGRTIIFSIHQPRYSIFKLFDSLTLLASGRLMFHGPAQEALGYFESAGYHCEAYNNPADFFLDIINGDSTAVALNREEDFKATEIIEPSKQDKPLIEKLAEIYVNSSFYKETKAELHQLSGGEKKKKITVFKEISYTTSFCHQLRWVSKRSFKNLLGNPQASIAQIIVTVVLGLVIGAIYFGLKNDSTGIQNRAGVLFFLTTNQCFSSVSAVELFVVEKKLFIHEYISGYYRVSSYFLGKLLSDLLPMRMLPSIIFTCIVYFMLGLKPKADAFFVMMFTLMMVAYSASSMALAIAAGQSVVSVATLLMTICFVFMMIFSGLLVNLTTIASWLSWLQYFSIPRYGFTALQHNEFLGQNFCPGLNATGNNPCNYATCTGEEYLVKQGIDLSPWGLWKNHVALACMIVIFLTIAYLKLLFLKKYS
# Chain of Cytochrome P450 2C19 (Homo sapiens) (P33261 whole entry, looked up): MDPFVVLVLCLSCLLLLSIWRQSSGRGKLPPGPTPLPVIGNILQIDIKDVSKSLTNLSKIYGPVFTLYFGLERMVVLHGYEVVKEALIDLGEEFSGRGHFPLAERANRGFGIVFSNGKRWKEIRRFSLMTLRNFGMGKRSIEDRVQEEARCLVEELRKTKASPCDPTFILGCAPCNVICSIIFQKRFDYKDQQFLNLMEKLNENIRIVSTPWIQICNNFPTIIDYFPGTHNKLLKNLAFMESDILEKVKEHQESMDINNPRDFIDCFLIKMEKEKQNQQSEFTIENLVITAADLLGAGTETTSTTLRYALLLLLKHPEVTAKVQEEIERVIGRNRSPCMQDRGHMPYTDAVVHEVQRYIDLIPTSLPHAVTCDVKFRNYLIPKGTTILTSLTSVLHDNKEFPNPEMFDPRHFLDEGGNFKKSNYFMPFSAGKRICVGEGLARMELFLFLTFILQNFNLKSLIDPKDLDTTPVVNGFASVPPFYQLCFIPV
# Chain of Caspase-3 (Homo sapiens) (P42574 whole entry, looked up): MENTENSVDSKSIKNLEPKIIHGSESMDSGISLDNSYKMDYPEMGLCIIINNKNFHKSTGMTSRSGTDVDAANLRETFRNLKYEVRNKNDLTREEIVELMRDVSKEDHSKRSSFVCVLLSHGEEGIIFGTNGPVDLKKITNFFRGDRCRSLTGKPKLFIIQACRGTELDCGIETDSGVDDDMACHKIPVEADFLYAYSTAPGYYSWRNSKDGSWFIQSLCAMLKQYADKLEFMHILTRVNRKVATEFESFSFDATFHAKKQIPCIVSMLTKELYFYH
# Chain of Apoptosis regulator Bcl-2 (Homo sapiens) (P10415 whole entry, looked up): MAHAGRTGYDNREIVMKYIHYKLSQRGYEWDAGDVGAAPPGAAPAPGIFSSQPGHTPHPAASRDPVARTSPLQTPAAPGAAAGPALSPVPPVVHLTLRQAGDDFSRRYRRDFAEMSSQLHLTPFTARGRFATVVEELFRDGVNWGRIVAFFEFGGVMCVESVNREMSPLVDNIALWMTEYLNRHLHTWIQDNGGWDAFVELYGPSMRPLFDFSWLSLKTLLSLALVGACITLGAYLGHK
smiles,measurement,setting,value
CCCCOC(=O)[C@@H](C)Oc1ccc(Oc2ccc(C#N)cc2F)cc1,outcome,[1],inactive
same,outcome,[2],inactive
same,outcome,[3],inactive
same,outcome,[4],inactive
same,AC50,[5],39.7 µM (active)
same,outcome,[6],inactive
same,outcome,[7],inactive
same,outcome,[8],inactive
same,outcome,[9],inactive
same,outcome,[10],inactive
same,outcome,BCL2L11 (gene 10018),inactive
same,outcome,[11],inactive
same,outcome,[12],inactive
same,outcome,[13],inactive
same,outcome,Caspase-3 (Homo sapiens),inactive
same,outcome,[14],inactive
same,AC50,[15],38.5 µM (active)
same,outcome,[16],inactive
same,outcome,[17],inactive
same,outcome,[18],inactive
